# Targets with a hit are over-represented here; the source holds about 8,800 in all. About 0.5% of all pairs of compound and target were hits. Values without a mark were called inactive.
# Experiments:
# Test in all cases: log2 fold change, soluble protein after heating vs DMSO (PISA); higher = thermal stabilisation; K562 lysate, 10 uM; active = over 0.2 and 3.5 SD of the protein, either way, in both replicates (recomputed)
# [1] = compound: NCC(=O)Nc1ccc(-n2nc(C(F)(F)F)cc2-c2ccc3c(ccc4ccccc43)c2)cc1
# In short: (§1)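 Values give the log-two fold change in thermal stability against solvent controls, from duplicates. Crude K562 extract at 1 mg/mL protein, made by dounce homogenisation in PBS pH 7.4 with 1 mM MgCl2, was treated with 10 μM compound for 30 min. After 3 min heating across 48°C-58°C, aliquots were pooled, adjusted to 0.5% NP-40 at 4°C and centrifuged at 21,000xg for 90 min. The supernatant was measured by TMTpro 16plex LC-MS/MS with channel sums equalised.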
# [2] = compound: O=C(CCCCCCC(=O)Nc1ccccc1)NO [vorinostat]
# In short: as §1
# [3] = compound: O=C(O)c1ccc2c(c1)nc(Nc1cccc(Cl)c1)c1ccncc12 [silmitasertib]
# In short: as §1
# [4] = compound: O=C1NC(=O)C(c2cnc3ccccn23)=C1c1cn2c3c(cc(F)cc13)CN(C(=O)N1CCCCC1)CC2
# In short: as §1
# [5] = compound: c1cn2cc(-c3ccc4cn[nH]c4c3)nc(Nc3ccc(N4CCOCC4)cc3)c2n1 [entospletinib]
# In short: as §1
# UniProt P78509, sequence (P78509 whole entry, looked up): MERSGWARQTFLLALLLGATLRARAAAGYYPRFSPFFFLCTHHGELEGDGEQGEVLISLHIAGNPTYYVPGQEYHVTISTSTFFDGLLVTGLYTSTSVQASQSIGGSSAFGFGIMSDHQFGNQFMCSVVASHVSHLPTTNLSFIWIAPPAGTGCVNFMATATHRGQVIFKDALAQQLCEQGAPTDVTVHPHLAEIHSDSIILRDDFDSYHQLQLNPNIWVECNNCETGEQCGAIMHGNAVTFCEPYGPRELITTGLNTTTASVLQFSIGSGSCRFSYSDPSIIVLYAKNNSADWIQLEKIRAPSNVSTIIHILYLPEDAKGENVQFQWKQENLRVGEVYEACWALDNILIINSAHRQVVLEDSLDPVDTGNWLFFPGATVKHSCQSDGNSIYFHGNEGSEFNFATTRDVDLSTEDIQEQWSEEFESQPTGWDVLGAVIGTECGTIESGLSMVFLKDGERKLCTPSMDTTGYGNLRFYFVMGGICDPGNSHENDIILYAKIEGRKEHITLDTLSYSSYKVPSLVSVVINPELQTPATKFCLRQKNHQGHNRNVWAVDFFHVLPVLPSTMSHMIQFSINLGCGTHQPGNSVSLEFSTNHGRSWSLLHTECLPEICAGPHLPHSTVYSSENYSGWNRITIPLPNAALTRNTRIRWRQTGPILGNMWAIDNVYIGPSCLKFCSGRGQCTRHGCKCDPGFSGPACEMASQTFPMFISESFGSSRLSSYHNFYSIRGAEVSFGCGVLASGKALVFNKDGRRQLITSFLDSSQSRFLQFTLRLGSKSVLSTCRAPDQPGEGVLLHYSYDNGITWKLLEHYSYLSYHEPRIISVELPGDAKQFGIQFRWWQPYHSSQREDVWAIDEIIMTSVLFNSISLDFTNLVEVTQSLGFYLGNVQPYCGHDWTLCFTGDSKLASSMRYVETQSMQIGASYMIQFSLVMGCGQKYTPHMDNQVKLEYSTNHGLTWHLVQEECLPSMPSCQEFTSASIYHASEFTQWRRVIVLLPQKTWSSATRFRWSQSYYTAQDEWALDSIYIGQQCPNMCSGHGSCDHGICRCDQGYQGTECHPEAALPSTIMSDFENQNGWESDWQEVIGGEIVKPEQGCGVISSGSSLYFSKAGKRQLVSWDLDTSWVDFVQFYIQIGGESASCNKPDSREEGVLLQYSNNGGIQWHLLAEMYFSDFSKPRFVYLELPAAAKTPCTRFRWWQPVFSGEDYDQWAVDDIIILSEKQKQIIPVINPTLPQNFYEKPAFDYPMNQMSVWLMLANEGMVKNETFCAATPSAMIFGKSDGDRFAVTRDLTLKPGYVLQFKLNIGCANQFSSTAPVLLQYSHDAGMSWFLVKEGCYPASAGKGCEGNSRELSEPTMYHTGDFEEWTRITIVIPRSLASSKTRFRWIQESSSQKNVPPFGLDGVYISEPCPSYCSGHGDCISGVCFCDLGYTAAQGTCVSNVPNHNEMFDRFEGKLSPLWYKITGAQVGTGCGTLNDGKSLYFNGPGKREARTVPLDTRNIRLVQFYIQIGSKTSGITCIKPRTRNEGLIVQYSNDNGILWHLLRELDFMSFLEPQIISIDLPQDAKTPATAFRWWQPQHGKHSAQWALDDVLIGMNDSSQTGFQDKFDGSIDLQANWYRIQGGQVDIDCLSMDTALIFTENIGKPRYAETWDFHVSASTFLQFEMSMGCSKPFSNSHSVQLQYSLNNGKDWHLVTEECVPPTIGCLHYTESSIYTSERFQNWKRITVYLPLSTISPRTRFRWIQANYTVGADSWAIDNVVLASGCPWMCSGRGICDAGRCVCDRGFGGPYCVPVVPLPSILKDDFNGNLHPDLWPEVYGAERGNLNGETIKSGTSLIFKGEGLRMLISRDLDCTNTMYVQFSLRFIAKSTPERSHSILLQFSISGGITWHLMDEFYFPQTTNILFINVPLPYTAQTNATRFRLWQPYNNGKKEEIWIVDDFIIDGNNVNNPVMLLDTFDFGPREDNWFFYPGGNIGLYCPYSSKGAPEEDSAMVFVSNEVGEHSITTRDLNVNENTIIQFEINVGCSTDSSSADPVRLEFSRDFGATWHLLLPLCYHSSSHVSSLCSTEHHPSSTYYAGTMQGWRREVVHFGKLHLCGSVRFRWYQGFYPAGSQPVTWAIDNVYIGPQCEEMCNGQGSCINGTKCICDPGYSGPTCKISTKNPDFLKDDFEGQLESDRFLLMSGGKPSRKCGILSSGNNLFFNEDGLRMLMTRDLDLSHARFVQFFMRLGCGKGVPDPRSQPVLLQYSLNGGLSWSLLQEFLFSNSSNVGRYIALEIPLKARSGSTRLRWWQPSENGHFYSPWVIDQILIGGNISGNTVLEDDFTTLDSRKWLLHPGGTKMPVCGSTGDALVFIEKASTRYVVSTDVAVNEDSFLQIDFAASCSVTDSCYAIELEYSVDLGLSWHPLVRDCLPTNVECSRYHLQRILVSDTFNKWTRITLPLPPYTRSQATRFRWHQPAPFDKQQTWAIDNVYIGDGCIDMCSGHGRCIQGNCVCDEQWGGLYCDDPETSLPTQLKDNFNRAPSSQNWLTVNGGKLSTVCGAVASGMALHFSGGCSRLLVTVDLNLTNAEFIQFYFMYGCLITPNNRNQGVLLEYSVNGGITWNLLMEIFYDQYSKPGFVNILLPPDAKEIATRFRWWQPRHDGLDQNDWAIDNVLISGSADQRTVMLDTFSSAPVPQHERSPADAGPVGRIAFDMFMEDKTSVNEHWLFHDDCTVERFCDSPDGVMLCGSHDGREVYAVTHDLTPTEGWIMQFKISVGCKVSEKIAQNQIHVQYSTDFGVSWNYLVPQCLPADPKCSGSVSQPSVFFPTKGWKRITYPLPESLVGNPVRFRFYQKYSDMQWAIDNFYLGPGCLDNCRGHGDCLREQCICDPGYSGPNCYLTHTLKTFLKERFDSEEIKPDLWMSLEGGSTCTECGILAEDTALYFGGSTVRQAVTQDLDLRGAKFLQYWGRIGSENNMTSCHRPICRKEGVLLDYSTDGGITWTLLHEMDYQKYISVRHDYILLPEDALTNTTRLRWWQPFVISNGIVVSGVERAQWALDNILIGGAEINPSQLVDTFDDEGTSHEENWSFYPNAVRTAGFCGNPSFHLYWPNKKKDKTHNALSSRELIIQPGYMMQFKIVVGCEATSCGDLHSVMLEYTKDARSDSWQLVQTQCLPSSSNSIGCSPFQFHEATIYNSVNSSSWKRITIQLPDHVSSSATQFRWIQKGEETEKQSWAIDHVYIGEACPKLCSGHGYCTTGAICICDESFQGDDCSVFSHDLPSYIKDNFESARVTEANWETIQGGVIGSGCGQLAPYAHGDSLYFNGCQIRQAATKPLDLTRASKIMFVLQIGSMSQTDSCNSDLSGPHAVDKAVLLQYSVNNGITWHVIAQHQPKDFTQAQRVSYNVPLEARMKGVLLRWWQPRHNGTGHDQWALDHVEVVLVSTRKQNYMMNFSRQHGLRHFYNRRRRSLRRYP
# UniProt Q9NR31, sequence (Q9NR31 whole entry, looked up): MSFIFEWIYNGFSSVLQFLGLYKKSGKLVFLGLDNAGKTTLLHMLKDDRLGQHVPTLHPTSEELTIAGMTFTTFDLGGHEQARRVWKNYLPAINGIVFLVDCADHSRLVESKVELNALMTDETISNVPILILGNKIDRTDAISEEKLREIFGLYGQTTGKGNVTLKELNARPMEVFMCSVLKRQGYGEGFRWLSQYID
# UniProt O75880, sequence (O75880 whole entry, looked up): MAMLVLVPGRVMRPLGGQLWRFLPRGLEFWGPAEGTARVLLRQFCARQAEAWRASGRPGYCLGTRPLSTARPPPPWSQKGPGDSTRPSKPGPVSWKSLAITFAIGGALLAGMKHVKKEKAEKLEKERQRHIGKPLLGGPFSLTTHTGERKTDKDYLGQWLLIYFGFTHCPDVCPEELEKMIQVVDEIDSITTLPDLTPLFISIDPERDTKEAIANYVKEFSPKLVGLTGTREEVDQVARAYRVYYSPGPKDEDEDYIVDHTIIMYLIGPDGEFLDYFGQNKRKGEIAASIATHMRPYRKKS
# UniProt Q04864, sequence (Q04864 whole entry, looked up): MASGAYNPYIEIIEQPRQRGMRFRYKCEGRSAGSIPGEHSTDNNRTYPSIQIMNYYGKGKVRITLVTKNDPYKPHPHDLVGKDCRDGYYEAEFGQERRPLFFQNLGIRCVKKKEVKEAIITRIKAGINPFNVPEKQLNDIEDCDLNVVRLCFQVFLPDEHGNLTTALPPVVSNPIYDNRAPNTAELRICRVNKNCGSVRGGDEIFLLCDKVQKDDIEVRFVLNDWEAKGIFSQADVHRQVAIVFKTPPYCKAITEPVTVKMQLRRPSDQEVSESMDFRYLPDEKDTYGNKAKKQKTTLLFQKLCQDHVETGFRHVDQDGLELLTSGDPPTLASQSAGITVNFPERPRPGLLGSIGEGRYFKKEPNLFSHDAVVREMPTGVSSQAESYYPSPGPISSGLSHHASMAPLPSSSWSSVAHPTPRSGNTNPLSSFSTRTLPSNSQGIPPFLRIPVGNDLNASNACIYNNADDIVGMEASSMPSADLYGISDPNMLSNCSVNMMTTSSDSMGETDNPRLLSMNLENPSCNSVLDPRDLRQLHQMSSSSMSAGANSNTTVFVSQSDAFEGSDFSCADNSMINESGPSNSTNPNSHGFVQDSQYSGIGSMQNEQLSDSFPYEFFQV
# UniProt O43502, sequence (O43502 whole entry, looked up): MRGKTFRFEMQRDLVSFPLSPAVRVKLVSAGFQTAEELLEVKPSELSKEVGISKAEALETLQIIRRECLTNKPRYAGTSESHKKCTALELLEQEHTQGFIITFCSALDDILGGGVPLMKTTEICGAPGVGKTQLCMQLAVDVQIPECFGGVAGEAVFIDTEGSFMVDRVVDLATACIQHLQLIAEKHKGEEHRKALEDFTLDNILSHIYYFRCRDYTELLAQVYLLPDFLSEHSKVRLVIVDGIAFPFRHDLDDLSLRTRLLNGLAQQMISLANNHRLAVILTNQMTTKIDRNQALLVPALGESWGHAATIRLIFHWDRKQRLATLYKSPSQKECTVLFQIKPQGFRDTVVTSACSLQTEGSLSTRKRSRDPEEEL
Target,log2 fold change [1],log2 fold change [2],log2 fold change [3],log2 fold change [4],log2 fold change [5]
RIPK1 (UniProt Q13546),-0.021,-0.292 (active),-0.037,-0.013,0.011
RDH10 (UniProt Q8IZV5),-0.038,-0.007,0.006,-0.042,0.162
RPN2 (UniProt P04844),-0.007,0.118,0.008,-0.04,-0.009
RPS26P11 (UniProt Q5JNZ5),-0.026,0.114,0.049,-0.113,-0.035
RELN (UniProt P78509),0.016,0.088,-0.049,0.006,-0.037
RAB3IL1 (UniProt Q8TBN0),-0.006,-0.268 (active),0.025,0.07,0.015
SEC13 isoform 3 (UniProt P55735),-0.01,-0.115,0.021,-0.045,-0.001
"RNF213, A0A0A0MTC1",0.022,-0.381 (active),0.032,0.007,0.052
SDHC (UniProt Q99643),-0.046,-0.196,0.048,-0.071,0.088
REEP6 (UniProt Q96HR9),-0.031,0.068,-0.083,-0.028,-0.059
"QSER1, A0A3B3IRW6",-0.013,-0.236 (active),0.038,0.033,0.002
SCML2 (UniProt Q9UQR0),-0.099,-0.243 (active),0.039,0.037,0.007
RAD50 isoform 2 (UniProt Q92878),-0.005,-0.458 (active),0.024,-0.009,-0.003
SAR1A (UniProt Q9NR31),0.004,0.056,-0.077,-0.039,-0.089
REL isoform 2 (UniProt Q04864),-0.052,-0.351 (active),0.07,-0.004,0.019
RNPS1 (UniProt Q15287),-0.014,0.02,-0.093,-0.012,0.009
SCO2 (UniProt O43819),-0.024,0.063,-0.079,0.017,0.053
RABGGTB (UniProt P53611),-0.058,-0.286 (active),0.006,-0.005,-0.044
RAD51C (UniProt O43502),0.023,-0.386 (active),-0.003,-0.015,0.065
SCO1 (UniProt O75880),0.022,0.149,-0.067,-0.052,0
RCOR1 (UniProt Q9UKL0),0.034,-0.184,-0.014,-0.011,0.009
RIOK1 (UniProt Q9BRS2),0.016,-0.035,0.358 (active),-0.02,0.029
REXO4 (UniProt Q9GZR2),0.03,-0.127,0.05,-0.035,0.067
SATB2 (UniProt Q9UPW6),0,-0.347 (active),0.051,-0.024,0.036
